Screens: PubChem BioAssay, National Center for Advancing Translational Sciences (NCATS)
This is a sample that favours compounds with a hit; in the whole collection about 10% have one here.
hNpr1 antagonist: Natriuretic polypeptide receptor (hNpr1) antagonism - Primary qHTS; hit rate 1.6% among 76,000; HEK293 hNpr1 GloSensor cGMP, ANP-stimulated luminescence; Atrial natriuretic peptide receptor 1 (Homo sapiens), P16066; AID 1347048, 2019; Potency, µM (titrated, usually from 46.3 µM), for the others: at the highest dose activity change, negative = inhibition, most hits filed as inhibitors; calls by dose curve; also: nearly all actives have a fitted effect of over 60% in size
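Compound pre-incubated 30 min at room temperature on GloSensor-loaded HEK293 cells stably carrying hNpr1 and the pGS-40F cGMP biosensor. Stimulation uses hNppA at 0.1 nM final; luminescence is taken at baseline and 20 min post-agonist.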
NIH3T3 tox: Cytotoxic Profiling in NIH 3T3 Cell Line of Diverse Libraries Using Quantitative High-Throughput Screening. Potency, µM (top dose mostly 96.7 µM), inactives show at the highest dose activity change, negative = cytotoxicity, most hits filed as inhibitors. hit rate 4.3% among 94,000. NIH 3T3 viability, CellTiter-Glo ATP luminescence, 48-72 h; also: nearly all actives have a fitted effect of over 55% in size
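ATP-dependent luminescence (CellTiter-Glo) served as the viability signal for NIH 3T3 cells treated with compound for 48 or 72 hr at 37 °C.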
Luciferase inh: Firefly luciferase inhibition profiling of diverse chemical library using quantitative high-throughput screening; purified P. pyralis luciferase, luminescence, biochemical; Potency, µM (series often up to 115 µM), actives largely listed as inhibitors; hit rate 2.5% among 76,000; AID 1347043, 2019; also: nearly all actives have a fitted effect of over 65% in size
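FLuc 10nM, D-luciferin 10uM, ATP 10uM, Mg acetate 10mM, Tris acetate pH 7.5, Tween/BSA; cpd qHTS; enzyme added last; CCD luminescence.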
HEK293 tox: Cytotoxic Profiling in HEK 293 Cell Line of Diverse Libraries Using Quantitative High-Throughput Screening | HEK 293 viability, ATP luminescence (CellTiter-Glo), 48-72 h | Potency, µM (top dose mostly 115 µM), for inactives: at the highest dose activity change, negative = cytotoxicity, hits mostly inhibitors | hit rate 6.6% among 94,000 | AID 1345083, 2018; also: nearly all actives have a fitted effect of over 60% in size
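Viability of HEK 293 cells, plated at 250 cells/well, was judged by cellular ATP after compound treatment for 48 or 72 hr. Luminescence was imaged 10 min after CellTiter-Glo addition at room temperature.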
GPT2 inhibitor: Primary qHTS assay for inhibitors of Glutamate pyruvate transaminase 2 (GPT2); Alanine aminotransferase 2 (Homo sapiens), Q8TD30; Recombinant GPT2, coupled pyruvate oxidase/HRP Amplex Red fluorescence; Potency, µM (doses to about 57.7 µM), for the others: at the highest dose activity change, negative = inhibition, hits mostly inhibitors; hit rate 0.25% among 100,000; also: nearly all actives have a fitted effect of over 60% in size
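Inhibition is scored from Amplex Red fluorescence generated when pyruvate oxidase and HRP act on pyruvate released by GPT2. Reactions contain 10ng/uL enzyme, 250uM a-KG and 2mM L-alanine and run 30 min at room temperature.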
Numbers without * were called inactive; i = inactive; u = inconclusive; x = not tested or not shown; ! = a repeat was not active; [ ] = remark or other dose. Unless noted, calls follow the shape of the dose curve; as a rule, active = well fitted curve in the direction sought with a large enough effect; inconclusive = small, poorly fitted or top-dose-only effect, or another doubt; inactive = no such curve, though single readings can be large; an effect the other way counts as inactive or inconclusive. % is scaled to controls: 0 for no effect and ±100 for the full control effect; potency is read from the fitted curve at half-maximal effect.

SMILES	hNpr1 antagonist	NIH3T3 tox	Luciferase inh	HEK293 tox	GPT2 inhibitor
COc1cc2c(cc1OC)C(CNC(=O)C(C)C)N(C(=O)Nc1ccc(C)cc1)CC2 (stereo not given)	-3.9%	u	i	u	2.8%
N#Cc1cccc(CN2CCc3nc(C(=O)NCc4ccncc4)oc3CC2)c1	-25.7%[70.6 µM]	-25.6%[138 µM]	i	u	2.4%[88.5 µM]
O=C(N[C@H]1CCN2C(=O)c3cc(-c4ccccc4F)ccc3NC(=O)[C@@H]2C1)c1ccc(F)c(Cl)c1	u	10µM*	i	10µM*	i
Clc1ccc(-c2cnc([C@@H]3COCCN3Cc3cnc4ccccc4c3)[nH]2)s1	u	u	i	89.1µM*	-8.8%[88.5 µM]
O=S(=O)(Cc1ccccc1)N1CCCC(OCc2noc(C3CCOCC3)n2)C1 (stereo not given)	x	-24.1%	x	-38.0%	i
Cc1cnc(CC2CCCN(C(=O)Cc3ccccc3)C2)n1C(C)C (stereo not given)	-7.5%	-9.3%	i	-11.2%	-2.1%
CC(C)C[C@@H]1N[C@H](C(=O)N2CCN(c3ncccn3)CC2)Cc2c[nH]c3cccc1c23	-1.0%[70.6 µM]	u	i	79.4µM*	-14.4%[88.5 µM]
O=C(Nc1ccc(Cl)cc1)N1CCN(CCCn2nc3n(c2=O)CCCC3)CC1	x	-15.5%	x	-6.2%	x
O=C(c1cccs1)N1CCc2[nH]nc(-c3cccc(F)c3)c2C1	-13.1%	u	i	28.2µM*	-4.2%
CCc1nc2c(c(-c3ccc(O)cc3)n1)CCN(Cc1ccccc1C(F)(F)F)CC2	-2.0%	39.8µM*	i	u	i
COC(=O)[C@H](Cc1ccc(OC)cc1)NC(=O)[C@H]1CN(C(C)=O)CCN1S(=O)(=O)c1ccccc1	3.0%	44.7µM*	i	i	4.3%
CCSc1nc(CC(=O)NCc2ccc(S(N)(=O)=O)cc2)cs1	3.7%	-17.3%	i	-23.9%	-9.6%
CC(C)c1nc2c(c(-c3ccc(O)cc3)n1)CCN(C(=O)c1ccccc1)CC2	x	-25.2%	x	-14.0%	u
CCC(NC(=O)c1ccc2nc(-c3ccc(F)cc3)cn2c1)c1cccnc1 (stereo not given)	1.5%	u	15.8µM*	u	u
Cc1cc(F)ccc1NC(=O)C1CCN(C(=O)c2ncn3c2COC(c2ccc(F)cc2)C3)CC1 (stereo not given)	-0.6%	i	u	-6.8%	i
O=C(Nc1cccnc1)c1nc2c(o1)CCN(Cc1ccc3[nH]ccc3c1)CC2	-14.9%[70.6 µM]	u	35.5µM*	100µM*	0.7%[88.5 µM]
Cc1ccc([C@H]2C[C@@H](O)[C@@H](O)[C@@H]2NCc2ccccc2)cc1	u	u	i	u	u
Oc1ccccc1CNC1(Cc2cc(-c3ccccc3)on2)COC1	-4.0%[70.6 µM]	u	i	-21.4%[172 µM]	i
Cn1ncc2c(C(=O)NCc3ccccc3F)cc(-c3ccccc3C(F)(F)F)nc21	x	u	x	39.8µM*	x
CCN1c2cc(C(=O)Nc3ccc(Cl)c(Cl)c3)ccc2C(=O)N2CCCCCC21 (stereo not given)	-2.3%	44.7µM*	i	u	i
COCCC1(NS(C)(=O)=O)CCN(C(=O)NCCc2ccccc2)CC1	x	-15.1%	x	i	-6.3%
COc1ccc(-c2noc([C@@H]3Cc4nc[nH]c4CN3Cc3ccc(CO)o3)n2)cc1	-4.7%[70.6 µM]	-25.1%[138 µM]	39.8µM*	-24.5%[172 µM]	2.9%[88.5 µM]
Fc1ccc(CNC2(Cc3cc(-c4ccccc4)on3)COC2)cc1	u	-13.7%[174 µM]	i	89.1µM*	-9.1%[88.5 µM]
O=C(c1ccc(Cl)cc1)N1CCC2(CC1)Cc1ccccc1NC2=O	1.8%	28.2µM*!	i	u	1.6%
CCC1c2nccn2CCCN1C(=O)COc1cccc(C)c1 (stereo not given)	0.1%	-8.8%	i	-15.2%	i
SMILES	hNpr1 antagonist	NIH3T3 tox	Luciferase inh	HEK293 tox	GPT2 inhibitor
C=CC(C)(O)CC[C@@H]1[C@@]2(C)CCCC(C)(C)C2CC[C@@]1(C)O (stereo not given in full)	x	x	x	x	-2.0%
COc1ccccc1Cn1c(=O)c(C(=O)NCCCc2ccccc2)nc2cccnc21	x	u	x	u	2.9%
CCc1ccc(N2CC(c3noc(C4(c5ccc(OC)cc5)CC4)n3)CC2=O)cc1 (stereo not given)	u	u	i	44.7µM*	i
O=C(Cc1cccc(F)c1)N1CCC(Cc2nncn2CC2CC2)C1 (stereo not given)	x	u	x	-1.2%	-8.4%
COc1ccc(-c2cccc(C(=O)N3CCC(NC(=O)Nc4ccc(Cl)cc4)CC3)c2)nn1	x	25.1µM*	x	44.7µM*	x
O=C(c1ccc(Cl)nc1)N1CCN(CCn2nc3n(c2=O)CCCC3)CC1	x	i	x	0.1%	x
C[N+](C)([O-])CCNc1ccc(NCC[N+](C)(C)[O-])c2c1C(=O)c1c(O)ccc(O)c1C2=O	x	x	x	x	-29.6%
CC(C)c1ccc(CC(=O)N2CCCc3ncc(C(=O)NCCN(C)C)cc32)cc1	4.6%[70.6 µM]	100µM*	i	u	i
O=C(O)c1ccc(CN2CC[C@@H](c3ccc4ccccc4c3)[C@H](O)C2)cc1	-0.2%	i	i	0.0%	i
CC(C)=CCn1c(-c2ccc(F)cc2)cn2cc(C(=O)N(C)CC(C)O)nc2c1=O (stereo not given)	6.0%	-1.9%	i	u	-1.6%
O=C(NCc1ccc(F)cc1)c1cc(-c2ccc(Cl)cc2Cl)c2nncn2n1	x	44.7µM*	x	89.1µM*	i
COCCN1C(=O)c2ccccc2C(C(=O)Nc2cc(C)ccn2)C12CCCCC2 (stereo not given)	2.4%	-23.4%	i	-2.4%	i
COc1ccc(CN2CCN(c3ncnc4c3CCC4)CC2CCO)c(C)c1C (stereo not given)	-25.0%	u	i	10µM*	-2.0%
O=C(NCc1ccccc1F)C1CCCN(Cc2cccc(-c3cccs3)c2)C1 (stereo not given)	x	39.8µM*	x	44.7µM*	x
O=C(NCc1ccc(F)cc1F)C1CCCCN1Cc1ccc(-c2ccsc2)cc1 (stereo not given)	x	u	x	28.2µM*	-10.4%
CCOc1cc(C(=O)N2CCC(N3CCN(C)CC3)CC2)ccc1Nc1ncc2c(n1)N(C1CCCC1)c1ccccc1C(=O)N2C	x	x	x	x	4.3%
CC(C)(C)c1ccc(-c2cc(C[C@H]3CNCC[C@H]3CC(=O)NCc3cccnc3)no2)cc1	7.0%	20µM*	i	u	0.5%
O=C(c1ccc(C(F)(F)F)cc1)N1CCC2(C1)C(=O)N(CCc1ccccc1)c1ccccc12 (stereo not given)	u	39.8µM*!	i	31.6µM*	2.3%
c1cc(-c2nc3c(c(NCCCn4ccnc4)n2)CCNCC3)ccn1	-0.4%	2.1%	i	i	-10.8%
C[C@H]1[C@@H]2[C@H]3OC(=O)[C@@H](C)[C@@H]3CC[C@@]2(C)CC[C@@H]1NC(=O)C1CCCCC1	-19.6%[70.6 µM]	u	i	100µM*	-7.1%[88.5 µM]
